# In ChEMBL document CHEMBL3988442, “University of Dundee, Small-Polar-MMV Screening Library” (2021):
# Screen size: about 53,000 compounds; about 900 (1.7%) showed an effect of 50% or more. The sample as a whole holds a higher share of strong results than the screen did.
# Tested on: Mycobacterium tuberculosis
# Assay: Cornell - Phenotypic assay to identify agents that inhibit growth of Mycobacterium tuberculosis
# Type: functional
# Set-up: scale not given: direction of the effect not stated beside the values
# Details: 10 mM as filed; unlikely as a test dose
row,SMILES,Percent Effect [%]
1,c1ccc(C2CCCN(c3cncc(-n4cccn4)n3)CC2)cc1 (stereo unspecified),42.47
2,Cl.N[C@@H](Cc1ccccc1)c1nnc(S(=O)(=O)Cc2ccc(Cl)cc2)o1,-9.825
3,COc1cccc2c1ccn2CCNC(=O)CC(C)C,-27.68
4,COc1cccc(CCC(=O)Nc2c(C)nn(C)c2C)c1OC,-11.78
5,COC(=O)Cc1cn2cc(C(F)(F)F)ccc2n1,-22.96
6,CC[C@H](C)Nc1nccc(-c2cnc3sccn3c2=O)n1,-1.989
7,COC(=O)Cc1cccc(NC(=O)Cc2ccon2)c1,10.84
8,Cc1cc(C)c2c(N3CCN(C(=O)N4CCOCC4)CC3)ncnc2n1,-18.35
9,CC(C)c1ncc(CN2CCCC2c2[nH]ncc2C(=O)N(C)C)cn1 (stereo unspecified),-22.16
10,Cc1cccnc1CN(C)C(C(=O)O)c1ccc(-c2ccn[nH]2)cc1 (stereo unspecified),83.57
11,O=c1c2ccccc2nc2n1CCN(Cc1cccs1)CC2,20.89
12,Cc1noc(C(C)Nc2ccc3c(c2)CCC3)n1 (stereo unspecified),-0.4193
13,COc1cccc2c3c(c(=O)n(C)c12)CCC(C)(C)O3,52.61
14,COc1cccc(OC2CN(C(=O)c3c(C)noc3C)C2)c1,10.7
15,COc1ccc(OC)c(C2CCN(Cc3nc(C)n4ccccc34)C2)c1 (stereo unspecified),51.45
16,C=C/C=c1\c(=C/C)oc2c(NCc3ccccc3)nc(C)nc12,70.49
17,CN(C)C(=O)CN1C[C@H]2CN(Cc3cccc(F)c3)C(=O)[C@H]2C1.O=C(O)C(F)(F)F,15.1
18,CN(C)c1ccc(C(=O)N2CCCC2c2cnn(C)c2)cn1 (stereo unspecified),5.002
19,CCc1ccc(CN(C)c2cc(COC)nc3ccnn23)cc1,59.92
20,CN(Cc1cccc(F)c1)C(=O)CN1CCCCC1Cn1cncn1 (stereo unspecified),-21.34
21,CC1CCCN(c2ncc(-c3ccccc3F)c(-c3nccn3C)n2)C1 (stereo unspecified),50
22,Cc1ncc(CNC(=O)CCc2cccs2)c(C2CCCN2C)n1 (stereo unspecified),-2.251
23,CC(C)c1cc(C2CCCN2C(=O)CN2C(=O)OC(C)(C)C2=O)no1 (stereo unspecified),16.26
24,COc1ccc2c(c1)OCC(Cc1ccc(C)nc1N)C2 (stereo unspecified),9.156
25,CC(C)c1nc(CSc2nnc(C3CC3)n2CC(N)=O)no1,15.19
26,COc1ccccc1Nc1nc2c(C)nn(C)c2c(=O)n1C,-35.16

row,SMILES,Percent Effect [%]
1,Cn1ccnc1CN1CCCN(C(=O)c2cccc(CC#N)c2)CC1,-5.317
2,c1cc2n(n1)CC(CNCc1ccc(OC3CCCCC3)nc1)CN2 (stereo unspecified),102.7
3,Cc1cnc(Nc2cccc(C3CCCN3Cc3cn(C)nc3C)n2)s1 (stereo unspecified),23.5
4,COc1cccc(OCC(=O)N2CCOc3ccncc32)c1,-4.09
5,COc1cncc(-n2nc(C)c(CC(C)=O)c2C)c1,14.09
6,Cc1cccc(CS(=O)(=O)NCc2nn(C)c3c2CCCC3)c1,18.68
7,CCn1nccc1CN(C)c1nc(N)nc2c1nc(C)n2C,-2.939
8,CCC(CC)CN1CCN(CC(=O)Nc2ccc3nsnc3c2)CC1,23.66
9,CC(NC(=O)c1cc(-c2cccc(Cl)c2)no1)C(=O)N(C)C (stereo unspecified),9.545
10,CC(=O)Nc1nc(C(=O)NC(C)c2ccc(C#N)cc2)cs1 (stereo unspecified),12.08
11,CNc1cc(CCNS(=O)(=O)c2ccccc2)nc(-c2ccccn2)n1,45.23
12,CCn1nc(C)c(CNC(=O)c2cn(CC3CCCO3)nn2)c1C (stereo unspecified),-30.41
13,CNC(=O)C1Cn2ccnc2C2(CCN(C(=O)NC3CCCC3)CC2)O1 (stereo unspecified),14.23
14,COc1cc(-c2cc(NC3CCCC3)nc3[nH]ccc23)nc(N)n1,98.19
15,Cc1nc(N2CCCC2)nc2c1CCN(Cc1ccsc1)CC2.O=C(O)C(F)(F)F,72.79
16,COCc1nc(CNc2cccc(-c3nc(C)c(C)o3)c2)cs1,46.4
17,Cc1nc(CNCC2CN(C)CCO2)cs1 (stereo unspecified),0.5218
18,O=C1CN([C@@H]2CC[C@@H](NS(=O)(=O)c3ccccc3)[C@H]2O)CCN1,55.41
19,Cn1cccc1C(O)CNC(=O)c1ccc(C(F)(F)F)cc1 (stereo unspecified),56.65
20,Cc1ccccc1N1CCN(c2nc(N(C)C)nc3c2CCNC3)CC1,-18.26
21,CCS(=O)(=O)NCC(=O)NC(c1cc(C)sc1C)C(C)C (stereo unspecified),24.3
22,CCOc1ccc(NC(=O)NCc2csc(NC)n2)cc1C,21.98
23,O=C(NCc1ccc(F)cc1)N1CCC(C2OCCO2)CC1,9.763
24,Cc1cc(C(=O)N2CC[C@@H]3CN(C)S(=O)(=O)[C@@H]3CC2)no1,25.4
25,COc1ccccc1OCCNCCn1cccn1,4.031
26,O=C(O)C(F)(F)F.O=C(O)C(F)(F)F.c1nc(CN2CCC3(CC2)COCCN3CC2CC2)c[nH]1,14.15

row,SMILES,Percent Effect [%]
1,CNC(=O)C1CCCN(C(=O)c2cncs2)C1 (stereo unspecified),43.16
2,COCCn1ccc(=O)c(OCC(=O)Nc2ccc(Br)cc2)c1C,27.51
3,Cc1nn2cc(CNc3nccc(CCC(F)(F)F)n3)nc2s1,14.28
4,CCNC(c1cccnc1)c1ccc(F)c(C)c1 (stereo unspecified),-53.96
5,CN1CCCN(C(=O)c2cnsn2)c2cc(Cl)ccc21,23.17
6,COCCN(C)CC(=O)N1C[C@@H](C)[C@](O)(C(C)C)C1,28.76
7,O=C(NCCn1ccnc1)c1cccc(Br)c1,9.854
8,Cc1ccc2c(CC(=O)N(C)CCN(C)C)c(C)[nH]c2c1C.O=C(O)CC(O)(CC(=O)O)C(=O)O,8.878
9,Cc1cc(=O)[nH]c(-n2nc(-c3cccs3)cc2N)n1,98.99
10,Cc1nc2c(Nc3cccc(C#N)c3)nc(N)nc2n1C,106.8
11,Cc1ccccc1CSc1ncc(Br)c(C(=O)O)n1,12.49
12,Cc1occc1C(=O)N1CCC2(CC1)CN(c1ccccn1)CCO2.O=C(O)C(F)(F)F,15.62
13,O=S(=O)(Cc1ccccc1)NCCNc1ccc(-n2cccc2)nn1,12.63
14,COc1ccc(NC(=O)CNc2cccc3c2CCCC3)c(OC)c1,76.54
15,CC(C)(C)Oc1ccncc1NCc1cscn1,55.35
16,CS(=O)(=O)N1CCN(C(=O)c2cncs2)CC(C(N)=O)C1 (stereo unspecified),53.86
17,Cc1cc(C(F)F)nn1C(C)C(=O)NCc1ncc[nH]1 (stereo unspecified),51.24
18,CCCC(C)(O)c1cc(C(N)=O)no1 (stereo unspecified),45.9
19,Cc1ccc(F)cc1C(=O)N1CCOCC12CCCC2,20.33
20,CCn1c(C2CCCN2Cc2noc(C(C)(C)C)n2)nc2ccccc21 (stereo unspecified),13.86
21,COc1ccc(CN2CCC3(CCCN(C)C3=O)C2)c(Cl)c1OC (stereo unspecified),41.14
22,Cc1nn(C)c(N(C)C)c1CNCc1ccnn1C,46.97
23,Cc1cc2c(cc1Cl)C=CC1(CCN(CC(=O)N3CCOCC3)CC1)O2,-15.66
24,CCn1nnc(NCc2cc(Br)cc(Br)c2OC)n1,31.18
25,O=C(CN1CCCC1Cn1cncn1)Nc1nccs1 (stereo unspecified),20.94
26,CC(NC(=O)N1CCN(c2ccc(Cl)cc2)CC1)C(=O)N1CCSCC1 (stereo unspecified),21.43

row,SMILES,Percent Effect [%]
1,Cc1cc(O)cc(C2CCCN2C(=O)c2ccncc2)n1 (stereo unspecified),3.916
2,CC(C)Cn1nc2ccc(S(=O)(=O)N3CCC(C)CC3)cn2c1=O,2.551
3,Cn1ccc2c(NC(=O)Cn3ncc4c(c3=O)CCCCC4)cccc21,7.683
4,Cc1cc(C)n(CC2CN(CC(=O)NC3(C#N)CCCC3)CCO2)n1 (stereo unspecified),-4.222
5,CNC(=O)C1CN(C)CCN(C(=O)CCn2nnc3ccccc32)C1 (stereo unspecified),37.61
6,CCc1nnc(CN(CC)C(=O)C2CC(=O)N(C3CC3)C2)o1 (stereo unspecified),3.101
7,CCN(C)C(=O)c1cc(-c2ccn(C(C)C)n2)n2ccccc12,68.36
8,CN1CCN(C)C(CNC(=O)N(C)Cc2ccc(Cl)c(F)c2)C1 (stereo unspecified),12.24
9,O[C@@H]1C[C@H]2CN(Cc3ccccc3Cl)[C@H](Cc3ccccc3)CN2C1,13.61
10,Cc1cc(-n2cnnn2)n2ncnc2n1,-30.4
11,COc1cc(OC)cc(-c2noc(CN)n2)c1,-71.7
12,Cc1cccc(NC(=O)NC2CCC3(C2)OCCO3)c1Cl (stereo unspecified),24.64
13,CC1Cc2ccccc2N1Cc1occc1C(=O)OCC(N)=O (stereo unspecified),46.11
14,CC(C)NC1CCN(CCc2ccc3c(c2)CCO3)CC1,56.74
15,Cc1cc(-c2ccc(=O)n(CCNC(=O)C3CCC3)n2)c(C)o1,-20.09
16,COC(=O)Nc1cccc(C(=O)N(C)Cc2cccc(O)c2)c1,16.47
17,Cl.O=C(NCCn1nc(C2CCNC2)c2cccnc21)c1ccccn1 (stereo unspecified),-9.907
18,O=C(O)COc1ccccc1CN1CCCC1c1ccncn1 (stereo unspecified),-19.71
19,CO[C@@H]1CCN(c2nnc(C)s2)C[C@@H]1Cc1ccccc1.O=C(O)C(F)(F)F,33.57
20,CS(=O)(=O)N[C@@H]1CN(C(=O)c2ccccn2)[C@@H]2CCCO[C@@H]21.O=C(O)C(F)(F)F,24.81
21,Cc1cc(C(=O)NCCN2CCCc3ccccc32)[nH]n1,-6.129
22,Cc1cc(-c2nccs2)nc(C2CCN(Cc3cccs3)CC2)n1,25.07
23,Br.O=C(CN(C1=NCCCCC1)c1ccc(Cl)cc1)c1ccccc1,14.11
